Results: PubChem BioAssay (NCI)
About 83,000 compounds went through this panel and 20% of them were active in at least one assay; those are over-represented in the sample as a whole.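 Activity criterion: percent growth below 10, measured after cells in 96-well plates were exposed to a single compound concentration for 48 hours.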 Values without a mark were called inactive. Active and inactive are the calls of the source.

Legend:
Experiment in all cases: NCI-60 one-dose screen, 48 h (100 = growth as untreated, 0 = no growth, -100 = all killed)
Conditions in all cases: 10 µM unless noted
SR leukemia = system: SR leukemia
RPMI-8226 leukemia = system: RPMI-8226 leukemia
OVCAR-8 ovarian = system: OVCAR-8 ovarian
OVCAR-5 ovarian = system: OVCAR-5 ovarian
OVCAR-4 ovarian = system: OVCAR-4 ovarian
SK-OV-3 ovarian = system: SK-OV-3 ovarian
OVCAR-3 ovarian = system: OVCAR-3 ovarian
HS 578T breast = system: HS 578T breast
NCI/ADR-RES ovarian = system: NCI/ADR-RES ovarian
T-47D breast = system: T-47D breast
BT-549 breast = system: BT-549 breast
SW-620 colon = system: SW-620 colon
MCF7 breast = system: MCF7 breast
HCT-116 colon = system: HCT-116 colon
HCC-2998 colon = system: HCC-2998 colon
KM12 colon = system: KM12 colon
MDA-MB-435 melanoma = system: MDA-MB-435 melanoma
IGROV1 ovarian = system: IGROV1 ovarian

Row | SMILES | growth (SR leukemia) | growth (RPMI-8226 leukemia) | growth (OVCAR-8 ovarian) [%] | growth (OVCAR-5 ovarian) [%] | growth (OVCAR-4 ovarian) | growth (SK-OV-3 ovarian) | growth (OVCAR-3 ovarian) | growth (HS 578T breast) | growth (NCI/ADR-RES ovarian) | growth (T-47D breast) [%] | growth (BT-549 breast) [%] | growth (SW-620 colon) | growth (MCF7 breast) | growth (HCT-116 colon) | growth (HCC-2998 colon) [%] | growth (KM12 colon) | growth (MDA-MB-435 melanoma) | growth (IGROV1 ovarian) [%]
1 | C#Cc1ccc(NC(=O)c2ccc(/C=C/C(=O)c3nccn3C)cc2)c(F)c1 | 8.09% (active) | -5.69% (active) | 21.4 | 40.7 | 42.3% | 65.3% | 12.6% | 51.4% | 10.8% | 14.6 | 40.2 | 18.9% | 11% | 18% | 82.6 | 23.5% |  | 
2 | C#CCOc1ccc(C(Nc2cc(Cl)ccc2Cl)c2nnnn2C2CCCCC2)cc1 (centres undefined) | 87.6% | 81.1% | 91.3 | 93.1 | 93.3% | 100% | 95.6% | 87.4% | 80.2% | 67.5 | 93.6 | 91.8% | 73.4% | 56.3% | 90.1 |  | 102% | 
3 | O=C(NNc1nc2cc(F)c(F)cc2n2cccc12)c1ccncn1 | 14.6% | 16.9% | 17.5 | 39 | 3.66% (active) |  | 12.7% | 48.2% | 5.95% (active) | 15.1 | 28.7 | 23.5% | 6% (active) | 20.4% | 53.3 | 21.4% | 33% | 15.7
4 | COc1ccc(-c2nc(SCC(C)C)nc(N/N=C\c3cccc([N+](=O)[O-])c3)c2C#N)cc1 | 43.5% | 66.9% | 25.5 | 71.5 | 38.7% | 74% |  | 43% | 51.5% | 64 | 64.1 | 56.9% | 61.6% |  | 80.3 |  | 67.3% | 
5 | COc1ccc(-c2ccnc3c(C#N)c(Nc4ccccc4)nn23)cc1OC | 73.8% | 78.3% | 85.2 | 83.2 | 103% | 100% |  | 84% | 85.5% | 80.5 | 86.1 | 90% | 90.2% | 87.5% | 99.1 | 96.6% | 103% | 
6 | Cc1ccc(/C=C/c2nn3c(-c4ccco4)nnc3s2)cc1 | 77.3% | 95.4% | 100 | 100 | 102% | 115% |  |  | 104% | 92.9 | 99.2 | 102% | 89.5% |  | 114 | 103% | 97.1% | 
7 | C/C=C/[C@@H]1C=C[C@@H]2C[C@H](C)CC[C@H]2[C@]1(C)/C(O)=C1/C(=O)[C@H](CO)N(C)C1=O | 59.2% | 36.5% | 43.4 | 118 | 70.5% | 75% | 49.1% |  | 6.87% (active) | 74.7 | 75.2 | 52.5% | 68.3% | 61.4% | 57 | 47.2% | 74.8% | 
8 | Cn1cc(-c2nn3cc(-c4ccncc4)nc3s2)c2cc(Cl)ccc21 | -4.53% (active) | 19.5% | 14.6 | 66.8 | 78.6% | 89.5% |  | 49.8% | 32.4% | 31.3 | 46 | 18.8% | 17% | -52.9% (active) | 36.3 | 56.5% | 14.5% | 
9 | CCOC(=O)c1nn(-c2ccccc2)c(=O)c2c(N)c(C#N)c(-c3cccs3)cc12 | 96% | 74.4% | 54.5 | 88.8 | 36.7% |  | 109% | 32.9% | 59.8% | 76.7 | 107 | 79.3% | 74.6% | 52.8% | 78.2 | 80.4% | 90.3% | 64
10 | O=C(NNc1nc2cc(F)c(F)cc2n2cccc12)c1ncccn1 | 18.7% | 20.8% | 21.9 | 49.6 | 13.4% |  | 20.8% | 49.1% | 10.1% | 14.8 | 36.8 | 26.4% | 16.9% | 31.2% | 62.4 | 25.6% | 26.1% | 20.5
11 | CCOC(=O)c1c(NC(=O)c2ccc(F)cc2F)sc2c1CCC(=O)C2 | 88% | 106% | 96.9 | 104 | 102% | 104% | 113% | 103% | 96.8% | 81.4 | 94.2 | 69.7% | 93.4% | 96.5% |  | 90.9% | 98.9% | 
12 | CC1CCc2c(sc3nc(SCC(=O)N/N=C/c4ccc(Cl)cc4)n(-c4ccccc4)c(=O)c23)C1 (centres undefined) | 96% | 101% | 96.7 | 99.4 | 99.4% | 97.9% |  | 82.2% | 97.2% | 103 | 99.6 | 107% | 90.5% | 89.7% | 112 | 103% | 101% | 
13 | Cc1ccc(/C=C/CC(=O)Nc2ccc(C(=O)Nc3ccc(F)cc3N)nc2)cn1 | 31.4% | 8.53% (active) | 29.1 | 38.5 | 43.9% |  | 59% | 35.6% | 53.6% | 10.8 | 48.5 | 26.8% | 18.4% | 17.7% | 31.4 | 49.5% | 18.6% | 43.9
14 | COc1ccc(N2C(=O)c3cc(OC)c(OC)cc3NC2SCc2ccccc2)cc1 (centres undefined) | 83.5% | 114% | 103 | 109 | 102% | 112% | 125% | 125% | 99.7% | 98.5 | 106 | 114% | 96.3% | 100% | 121 | 108% | 107% | 
15 | CCc1ccc(NC(=O)N[C@@H](Cc2cc(F)cc(F)c2)C(=O)N[C@@H]2C(=O)N3CCC[C@H]3C(=O)N3CCO[C@H](C)[C@H]3C(=O)N[C@@H](CO)C(=O)N3C[C@H](C)C[C@H]3C(=O)O[C@H]2C)c(F)c1 | 32% | 17% | 22.9 | 35.9 | 22.9% | 26.3% |  | 35.8% | 70% | 35.7 | 33.3 | 35.7% | 15.7% |  | 26 | 39.6% | 20.3% | 
16 | C#C[C@]1(O)CC[C@H]2[C@@H]3CC=C4c5sc(Nc6cccc(Cl)n6)nc5CC[C@]4(C)[C@H]3CC[C@@]21C | 2.56% (active) | -23.2% (active) | 29.3 | 22.8 | 47.8% | -13.7% (active) |  | -19.9% (active) | 23% | 25.8 | 24.1 | -61% (active) | -70.4% (active) | 10.1% | 24.2 | -10.8% (active) | -65.8% (active) | 
17 | Oc1ccc(CSc2nnc(-c3ccncc3)o2)c2cccnc12 | 50.4% | 5.35% (active) | 15.8 | 35.7 | 19.7% | 4.05% (active) | 19.8% | 5.36% (active) | 58.4% | 15.8 | 23.7 | 16.4% | 4.01% (active) |  | 30.2 | 14.2% | 13.4% | 
18 | O=C(NNc1nc2cc(F)c(F)cc2n2cccc12)c1cccnn1 | 11.8% | 9.62% (active) | 19.8 | 42.5 | 4.78% (active) |  | 7.39% (active) | 29.3% | -0.232% (active) | 13.7 | 32.3 | 22% | 7.41% (active) | 8.91% (active) | 49.2 | 24.3% | 27.8% | 14.4
